From the supplement of paper PMC12067093, “Discovery and optimisation of a covalent ligand for TRIM25 and its application to targeted protein ubiquitination” (Chemical Science, 2025)
The full data set covers some 21,000 targets. This sample favours those with the largest changes.

Legend:
Assay in all cases: probe-labelled cysteine peptide fold change vs DMSO (competition) (log2 fold change); higher = less target engagement (more negative = stronger competition)
Details in all cases: THP-1, incubation time: 4 h
[1] = target: A6NIZ1_A6NIZ1_118_VKDTDDVPMILVGNKCDLEDERVVGK<|>RAP1B_P61224_118_VKDTDDVPMILVGNKCDLEDERVVGK (UniProt P61224+A6NIZ1)
[2] = target: A6NNZ2_A6NNZ2_303_NMMAACDPR<|>TUBB4A_P04350_303_NMMAACDPR<|>TUBB_P07437_303_NMMAACDPR<|>TUBB4B_P68371_303_NMMAACDPR<|>TUBB3_Q13509_303_NMMAACDPR<|>TUBB2A_Q3ZCM7_303_NMMAACDPR<|>TUBB8_Q9BUF5_303_NMMAACDPR<|>TUBB6_Q9BVA1_303_NMMAACDPR (UniProt Q9BVA1+Q3ZCM7+Q13509+P68371+P07437+P04350+Q9BUF5+A6NNZ2)
[3] = target: ABCC1_P33527_1047_CLHVDLLHSILR (UniProt P33527)
[4] = target: ABCF2_Q9UG63_586_LIQQVAQEIWVCEK (UniProt Q9UG63)
[5] = target: ABHD10_Q9NUJ1_229_EAEHHCLLHSPIPVNCPIR (UniProt Q9NUJ1)
[6] = target: ABHD15_Q6UXT9_323_EFEEALFCHTK (UniProt Q6UXT9)
[7] = target: ABHD16A_O95870_544_HLHNFEATHCTPLPAQNFQMPWHL (UniProt O95870)
[8] = target: ABHD17B_Q5VST6_250_CQRPVEPLWVEGAGHNDVELYGQYLER (UniProt Q5VST6)
[9] = target: ACAA1_P09110_123_QCSSGLQAVASIAGGIR (UniProt P09110)
[10] = target: ACAA1_P09110_177_ARDCLIPMGITSENVAER (UniProt P09110)
[11] = target: ACAA2_P42765_116_EAEVVLCGGTESMSQAPYCVR (UniProt P42765)
[12] = target: ACAD9_Q9H845_271_GSNTCEVHFENTK (UniProt Q9H845)
[13] = target: ACADS_P16219_109_GCASTGVIMSVNNSLYLGPILK (UniProt P16219)
[14] = target: ACADVL_P49748_237_TSAVPSPCGK (UniProt P49748)
[15] = target: ACADVL_P49748_477_LFVALQGCMDK (UniProt P49748)
[16] = target: ACADVL_P49748_603_MLCDTWCIEAAAR (UniProt P49748)
[17] = target: ACAP2_Q15057_329_FCFEVVSPTK (UniProt Q15057)
[18] = target: ACAP2_Q15057_691_GPLHHATVLGHTGQVCLFLK (UniProt Q15057)
[19] = target: ACAT1_P24752_196_IHMGSCAENTAK (UniProt P24752)
[20] = target: ACAT1_P24752_413_QGEYGLASICNGGGGASAMLIQK (UniProt P24752)
[21] = target: ACAT2_Q9BWD1_360_VNIEGGAIALGHPLGASGCR (UniProt Q9BWD1)
[22] = target: ACLY_P53396_633_GVTIIGPATVGGIKPGCFK (UniProt P53396)
[23] = target: ACO2_Q99798_451_DLGGIVLANACGPCIGQWDRK (UniProt Q99798)
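Further: competitive profiling in live THP-1 cells: cysteine peptides tagged with an iodoacetamide desthiobiotin (IA-DTB) probe, intensity after compound treatment relative to DMSO-treated cells.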

Sequence of UniProt O95870 (O95870 whole entry, looked up): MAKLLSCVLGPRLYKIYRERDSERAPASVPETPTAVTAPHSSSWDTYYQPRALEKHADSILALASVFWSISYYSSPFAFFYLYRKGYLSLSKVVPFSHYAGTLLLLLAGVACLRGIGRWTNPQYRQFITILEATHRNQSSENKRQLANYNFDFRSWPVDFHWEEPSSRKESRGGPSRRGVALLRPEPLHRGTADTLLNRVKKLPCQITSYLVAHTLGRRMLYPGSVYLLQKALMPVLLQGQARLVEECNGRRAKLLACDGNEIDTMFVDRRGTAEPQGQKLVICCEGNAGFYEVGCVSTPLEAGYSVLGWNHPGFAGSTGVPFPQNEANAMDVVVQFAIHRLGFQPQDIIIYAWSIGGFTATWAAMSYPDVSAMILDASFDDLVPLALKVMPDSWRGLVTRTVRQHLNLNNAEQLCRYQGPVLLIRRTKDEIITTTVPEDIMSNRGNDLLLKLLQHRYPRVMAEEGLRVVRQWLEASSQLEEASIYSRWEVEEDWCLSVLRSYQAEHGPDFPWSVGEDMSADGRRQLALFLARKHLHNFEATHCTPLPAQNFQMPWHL
Sequence of UniProt Q9NUJ1 (Q9NUJ1 whole entry, looked up): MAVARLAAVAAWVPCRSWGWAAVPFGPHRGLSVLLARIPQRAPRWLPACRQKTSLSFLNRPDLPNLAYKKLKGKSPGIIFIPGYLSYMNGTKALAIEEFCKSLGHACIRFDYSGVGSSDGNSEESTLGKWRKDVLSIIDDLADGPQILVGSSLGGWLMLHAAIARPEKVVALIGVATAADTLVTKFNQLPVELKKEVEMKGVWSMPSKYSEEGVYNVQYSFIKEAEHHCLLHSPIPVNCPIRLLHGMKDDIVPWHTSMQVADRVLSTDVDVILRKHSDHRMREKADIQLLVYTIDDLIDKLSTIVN
Sequence of ABHD15_Q6UXT9_323_EFEEALFCHTK (Q6UXT9 whole entry, looked up): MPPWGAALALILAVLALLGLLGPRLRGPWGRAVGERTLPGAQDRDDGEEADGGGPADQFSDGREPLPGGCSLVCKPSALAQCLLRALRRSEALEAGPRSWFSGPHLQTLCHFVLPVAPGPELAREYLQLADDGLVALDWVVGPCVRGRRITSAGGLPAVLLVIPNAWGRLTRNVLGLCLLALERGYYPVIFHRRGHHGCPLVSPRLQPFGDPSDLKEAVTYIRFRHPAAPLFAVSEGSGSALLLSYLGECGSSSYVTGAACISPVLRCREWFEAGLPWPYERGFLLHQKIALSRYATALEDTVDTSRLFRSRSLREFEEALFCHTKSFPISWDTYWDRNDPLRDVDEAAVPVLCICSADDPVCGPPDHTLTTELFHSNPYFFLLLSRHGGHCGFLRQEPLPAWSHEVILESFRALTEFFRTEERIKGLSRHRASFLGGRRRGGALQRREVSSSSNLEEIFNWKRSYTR
Sequence of UniProt Q5VST6 (Q5VST6 whole entry, looked up): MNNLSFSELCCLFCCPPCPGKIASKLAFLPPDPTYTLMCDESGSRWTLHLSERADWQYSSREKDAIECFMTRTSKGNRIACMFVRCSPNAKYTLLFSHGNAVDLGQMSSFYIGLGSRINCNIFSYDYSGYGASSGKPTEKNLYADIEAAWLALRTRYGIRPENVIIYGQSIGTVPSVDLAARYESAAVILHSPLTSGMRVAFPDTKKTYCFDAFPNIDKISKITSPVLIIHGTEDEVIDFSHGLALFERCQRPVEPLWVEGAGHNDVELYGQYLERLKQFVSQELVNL
Sequence of UniProt A6NIZ1 (A6NIZ1 whole entry, looked up): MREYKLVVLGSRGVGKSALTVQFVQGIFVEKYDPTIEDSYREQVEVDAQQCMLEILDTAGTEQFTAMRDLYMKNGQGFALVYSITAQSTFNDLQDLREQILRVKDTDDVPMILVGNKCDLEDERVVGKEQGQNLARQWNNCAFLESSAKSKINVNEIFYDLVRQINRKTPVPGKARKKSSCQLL
Sequence of UniProt A6NIZ1 (P61224 whole entry, looked up): as the sequence (A6NIZ1 whole entry, looked up) above, with R12G, E42K counted along it
Sequence of UniProt Q99798 (Q99798 whole entry, looked up): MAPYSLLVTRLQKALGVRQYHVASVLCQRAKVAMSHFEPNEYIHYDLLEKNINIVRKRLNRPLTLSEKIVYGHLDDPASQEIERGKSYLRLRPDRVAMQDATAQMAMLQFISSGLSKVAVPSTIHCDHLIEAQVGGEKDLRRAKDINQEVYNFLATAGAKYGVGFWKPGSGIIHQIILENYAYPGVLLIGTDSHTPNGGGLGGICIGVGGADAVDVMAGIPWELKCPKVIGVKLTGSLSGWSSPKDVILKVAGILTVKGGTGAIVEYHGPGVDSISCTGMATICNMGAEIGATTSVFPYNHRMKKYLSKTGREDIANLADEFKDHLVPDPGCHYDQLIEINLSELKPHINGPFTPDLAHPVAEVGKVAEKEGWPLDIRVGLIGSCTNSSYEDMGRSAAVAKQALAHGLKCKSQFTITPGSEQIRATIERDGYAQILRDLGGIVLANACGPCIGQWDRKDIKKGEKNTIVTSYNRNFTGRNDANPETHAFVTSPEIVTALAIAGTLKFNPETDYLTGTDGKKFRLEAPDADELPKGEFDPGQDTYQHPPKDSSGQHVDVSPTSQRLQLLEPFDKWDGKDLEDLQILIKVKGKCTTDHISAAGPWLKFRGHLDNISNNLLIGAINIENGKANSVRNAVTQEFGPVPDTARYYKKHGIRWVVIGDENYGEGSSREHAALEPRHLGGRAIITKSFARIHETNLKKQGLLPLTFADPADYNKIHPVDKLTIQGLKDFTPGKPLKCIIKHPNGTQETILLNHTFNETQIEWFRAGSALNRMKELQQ
Sequence of UniProt P24752 (P24752 whole entry, looked up): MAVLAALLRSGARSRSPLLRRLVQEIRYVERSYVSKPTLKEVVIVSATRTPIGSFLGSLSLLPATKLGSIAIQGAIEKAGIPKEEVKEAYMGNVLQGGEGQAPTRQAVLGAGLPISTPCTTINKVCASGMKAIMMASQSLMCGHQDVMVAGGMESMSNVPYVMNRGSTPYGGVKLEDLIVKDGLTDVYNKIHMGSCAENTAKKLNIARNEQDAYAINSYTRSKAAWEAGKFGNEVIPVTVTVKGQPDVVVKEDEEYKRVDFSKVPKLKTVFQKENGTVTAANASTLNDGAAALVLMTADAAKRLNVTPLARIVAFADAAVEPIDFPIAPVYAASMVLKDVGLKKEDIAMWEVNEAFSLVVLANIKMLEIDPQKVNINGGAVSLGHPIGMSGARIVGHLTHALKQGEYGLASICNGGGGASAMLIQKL
Sequence of UniProt P24752 (P24752 whole entry, looked up): as above
Sequence of UniProt Q9BWD1 (Q9BWD1 whole entry, looked up): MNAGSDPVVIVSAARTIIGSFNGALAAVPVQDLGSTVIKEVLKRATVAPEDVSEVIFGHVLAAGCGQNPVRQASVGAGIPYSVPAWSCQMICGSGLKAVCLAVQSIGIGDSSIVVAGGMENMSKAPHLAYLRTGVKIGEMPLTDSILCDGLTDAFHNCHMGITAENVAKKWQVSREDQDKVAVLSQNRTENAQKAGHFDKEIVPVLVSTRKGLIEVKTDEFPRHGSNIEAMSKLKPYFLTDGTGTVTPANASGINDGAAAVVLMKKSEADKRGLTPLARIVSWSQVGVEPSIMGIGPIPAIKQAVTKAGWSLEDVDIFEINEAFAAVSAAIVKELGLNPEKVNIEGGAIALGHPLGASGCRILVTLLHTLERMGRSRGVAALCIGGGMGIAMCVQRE
Sequence of UniProt Q9H845 (Q9H845 whole entry, looked up): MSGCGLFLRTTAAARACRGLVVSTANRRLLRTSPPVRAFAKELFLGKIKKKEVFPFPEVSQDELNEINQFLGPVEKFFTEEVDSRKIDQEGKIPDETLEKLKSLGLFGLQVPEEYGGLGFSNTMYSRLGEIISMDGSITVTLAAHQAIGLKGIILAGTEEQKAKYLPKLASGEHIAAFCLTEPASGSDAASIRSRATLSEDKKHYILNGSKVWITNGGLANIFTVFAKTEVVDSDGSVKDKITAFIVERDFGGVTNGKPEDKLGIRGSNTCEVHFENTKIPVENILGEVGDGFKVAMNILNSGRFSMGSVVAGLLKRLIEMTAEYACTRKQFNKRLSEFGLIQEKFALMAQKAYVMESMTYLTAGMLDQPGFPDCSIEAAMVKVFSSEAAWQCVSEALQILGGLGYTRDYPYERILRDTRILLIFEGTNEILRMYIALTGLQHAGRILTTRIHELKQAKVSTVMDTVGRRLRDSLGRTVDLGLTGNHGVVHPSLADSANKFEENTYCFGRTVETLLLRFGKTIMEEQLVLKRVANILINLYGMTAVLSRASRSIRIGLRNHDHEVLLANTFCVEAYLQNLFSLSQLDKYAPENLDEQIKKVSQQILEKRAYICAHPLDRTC
Sequence of UniProt P16219 (P16219 whole entry, looked up): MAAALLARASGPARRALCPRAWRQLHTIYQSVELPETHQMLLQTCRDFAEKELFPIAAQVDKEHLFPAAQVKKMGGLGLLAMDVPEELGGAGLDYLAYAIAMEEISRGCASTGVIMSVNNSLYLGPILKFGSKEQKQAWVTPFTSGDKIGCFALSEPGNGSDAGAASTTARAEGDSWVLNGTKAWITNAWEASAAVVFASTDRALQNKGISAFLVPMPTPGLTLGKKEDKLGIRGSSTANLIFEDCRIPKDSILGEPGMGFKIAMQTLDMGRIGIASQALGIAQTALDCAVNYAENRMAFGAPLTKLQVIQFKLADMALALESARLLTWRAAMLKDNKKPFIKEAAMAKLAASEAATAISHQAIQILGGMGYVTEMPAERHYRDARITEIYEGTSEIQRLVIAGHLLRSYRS

Cc1cc(C(=O)N2CCCN(C(=O)CCl)CC2)ccc1-c1ccccc1 [compound 10]
probe-labelled cysteine peptide fold change ([1]; 10 µM): -0.667
probe-labelled cysteine peptide fold change ([1]; 50 µM): -1.16
probe-labelled cysteine peptide fold change ([2]; 10 µM): -0.0352
probe-labelled cysteine peptide fold change ([2]; 50 µM): -0.104
probe-labelled cysteine peptide fold change ([3]; 10 µM): -0.245
probe-labelled cysteine peptide fold change ([3]; 50 µM): -0.823
probe-labelled cysteine peptide fold change ([4]; 10 µM): 0.35
probe-labelled cysteine peptide fold change ([4]; 50 µM): 0.325
probe-labelled cysteine peptide fold change ([5]; 10 µM): 0.0491
probe-labelled cysteine peptide fold change ([5]; 50 µM): 0.0493
probe-labelled cysteine peptide fold change ([6]; 10 µM): 0.0269
probe-labelled cysteine peptide fold change ([6]; 50 µM): -0.0455
probe-labelled cysteine peptide fold change ([7]; 10 µM): -0.497
probe-labelled cysteine peptide fold change ([7]; 50 µM): -1.15
probe-labelled cysteine peptide fold change ([8]; 10 µM): 0.198
probe-labelled cysteine peptide fold change ([8]; 50 µM): 0.147
probe-labelled cysteine peptide fold change ([9]; 10 µM): -0.136
probe-labelled cysteine peptide fold change ([9]; 50 µM): -0.197
probe-labelled cysteine peptide fold change ([10]; 10 µM): -0.114
probe-labelled cysteine peptide fold change ([10]; 50 µM): 0.0101
probe-labelled cysteine peptide fold change ([11]; 10 µM): -0.0523
probe-labelled cysteine peptide fold change ([11]; 50 µM): 0.00696
probe-labelled cysteine peptide fold change ([12]; 10 µM): 0.0883
probe-labelled cysteine peptide fold change ([12]; 50 µM): 0.106
probe-labelled cysteine peptide fold change ([13]; 10 µM): 0.363
probe-labelled cysteine peptide fold change ([13]; 50 µM): 0.27
probe-labelled cysteine peptide fold change ([14]; 10 µM): -0.143
probe-labelled cysteine peptide fold change ([14]; 50 µM): -0.259
probe-labelled cysteine peptide fold change ([15]; 10 µM): -0.223
probe-labelled cysteine peptide fold change ([15]; 50 µM): 0.311
probe-labelled cysteine peptide fold change ([16]; 10 µM): -0.105
probe-labelled cysteine peptide fold change ([16]; 50 µM): -0.188
probe-labelled cysteine peptide fold change ([17]; 10 µM): 0.23
probe-labelled cysteine peptide fold change ([17]; 50 µM): 0.177
probe-labelled cysteine peptide fold change ([18]; 10 µM): -0.107
probe-labelled cysteine peptide fold change ([18]; 50 µM): -1.08
probe-labelled cysteine peptide fold change ([19]; 10 µM): -0.282
probe-labelled cysteine peptide fold change ([19]; 50 µM): -1.22
probe-labelled cysteine peptide fold change ([20]; 10 µM): -0.164
probe-labelled cysteine peptide fold change ([20]; 50 µM): -1.09
probe-labelled cysteine peptide fold change ([21]; 10 µM): 0.232
probe-labelled cysteine peptide fold change ([21]; 50 µM): 0.226
probe-labelled cysteine peptide fold change ([22]; 10 µM): -0.00834
probe-labelled cysteine peptide fold change ([22]; 50 µM): 0.0362
probe-labelled cysteine peptide fold change ([23]; 10 µM): -0.125
probe-labelled cysteine peptide fold change ([23]; 50 µM): -0.398
